MLL AF4-AF9 inh: MLL-AF4/AF9 protein interaction inhibition. P42568. AlphaScreen, biotin-AF4 peptide binding to FLAG-AF9. inhibition, % at 10 µM. hit rate 0.47% among 350,000. AID 651704;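 active = every replicate reaching a set inhibition limit, whatever the replicate mean, cut at about 25% in these data; inconclusive = mean inhibition reaches that limit but some replicates miss it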;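 note: 0% = plate neutral control median and 100% = total signal loss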
Target sequence (P42568 whole entry, looked up): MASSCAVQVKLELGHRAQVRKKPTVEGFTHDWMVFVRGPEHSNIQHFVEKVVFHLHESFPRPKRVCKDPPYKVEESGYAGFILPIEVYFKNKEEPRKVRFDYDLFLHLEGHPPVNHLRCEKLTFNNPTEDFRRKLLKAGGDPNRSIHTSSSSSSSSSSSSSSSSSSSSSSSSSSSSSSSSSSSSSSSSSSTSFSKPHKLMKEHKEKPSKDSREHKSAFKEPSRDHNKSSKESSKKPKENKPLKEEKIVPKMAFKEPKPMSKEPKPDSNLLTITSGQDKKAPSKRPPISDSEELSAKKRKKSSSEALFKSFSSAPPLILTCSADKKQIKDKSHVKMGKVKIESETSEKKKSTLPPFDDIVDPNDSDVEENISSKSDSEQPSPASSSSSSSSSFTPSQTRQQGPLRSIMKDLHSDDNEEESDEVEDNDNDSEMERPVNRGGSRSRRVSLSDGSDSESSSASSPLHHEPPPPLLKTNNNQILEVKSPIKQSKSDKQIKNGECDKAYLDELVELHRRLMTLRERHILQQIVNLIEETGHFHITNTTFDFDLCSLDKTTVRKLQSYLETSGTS
Ecoli rRNA inh: inhibits bacterial ribosomal RNA function over humanized ribosomes; E. coli WT GFP vs humanized-ribosome RFP mutants, fluorescence, 24 h; active compounds read low; DMSO median 0, no signal -100; GFP signal change (wild-type ribosome), % (concentration not given with the values); hit rate 1.6% among 350,000;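 active = significant combined selectivity score with lowered wild-type GFP, culture density cut under 30%, mutant RFP and density less affected; inactive = any of these conditions unmet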
Wnt bcat act: activates Wnt/beta-catenin signaling in a reporter cell assay | activator, plate reader | hit rate 1.2% among 300,000 | activation, % at 9.35 µM; in the data active = activation above about 30%, passing the limit was not always enough; inconclusive = no clear call, values can overlap the other calls;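 note: 0% = neutral control wells and 100% = positive control wells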
MITF TRPM1 HTS: activators of MITF-driven TRPM1 promoter activity in SK-MEL-5 cells; AID 588334; SK-MEL-5 TRPM1-promoter luciferase, 24 h; % of positive control, neutral wells = 0; activation, % at 12.5 µM; hit rate 0.75% among 300,000;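 active = mean activation of at least 80% with every replicate also reaching 80%; inconclusive = mean reaches 80% but some replicate falls short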;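 note: 0% = neutral control wells and 100% = parthenolide positive control wells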
esBAF inh: SWI/SNF esBAF complex inhibition; mouse ES cells, Bmi1-luciferase knock-in reporter, 24 h; 100% = twice the neutral-well signal; reporter increase, % at 12.5 µM; hit rate 2% among 350,000; in the data active = activation above about 40%; inconclusive = no clear call, values can overlap the other calls;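 note: 0% = median of the plate's neutral control wells and 100% = double that signal; a rise in the Bmi1 reporter signal indicates esBAF inhibition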
Numbers without * were called inactive; ! = repeats disagree. Hits are enriched below; roughly 3.7% of the tested compounds scored in any of these assays.

What do the screens show for `O=C(NCCc1ccccc1)c1cnc2ccccc2n1`?
MLL AF4-AF9 inh: 1; Ecoli rRNA inh: -14; Wnt bcat act: 45*; MITF TRPM1 HTS: 85*; esBAF inh: -3

How did CC(C)(C)c1cc(C(=O)N/N=C/c2ccco2)n[nH]1 do in these assays?
MITF TRPM1 HTS: 50

How did C=CCOn1c(C)c(C(C)=O)c2c3nonc3ccc21 do in these assays?
MITF TRPM1 HTS: 0; esBAF inh: -3

Results for COCC(=O)N1CCC2(CC1)CN(Cc1cccc(OC)c1)[C@@H](CO)c1[nH]c3cc(OC)ccc3c12 ?
MLL AF4-AF9 inh: -2; Ecoli rRNA inh: 2

How did COC(=O)/C(=N/Nc1ccc(C)cc1)N1CCCc2ccccc21 do in these assays?
MLL AF4-AF9 inh: 17; Ecoli rRNA inh: 4; Wnt bcat act: -1; MITF TRPM1 HTS: -15

Results for O=C(NCCc1ccccc1)C1=COCCO1 ?
MLL AF4-AF9 inh: -39; Ecoli rRNA inh: 16; Wnt bcat act: 28; MITF TRPM1 HTS: 63; esBAF inh: 48*

How did Fc1ccc(N2CCN(c3nc(CN4CCOCC4)nc4scc(-c5ccccc5)c34)CC2)cc1 do in these assays?
MLL AF4-AF9 inh: inconclusive; Ecoli rRNA inh: -25*; Wnt bcat act: -6; MITF TRPM1 HTS: -13

What do the screens show for `CCOc1nc(NCCO)nc(Nc2ccccc2F)n1`?
MLL AF4-AF9 inh: -3; Ecoli rRNA inh: 1; Wnt bcat act: 3; MITF TRPM1 HTS: 16

What do the screens show for `Cc1ccc2cc(NC(=O)c3ccccc3C)ccc2n1`?
MLL AF4-AF9 inh: 0; Ecoli rRNA inh: -5; Wnt bcat act: 0; MITF TRPM1 HTS: 100*; esBAF inh: inconclusive

How did COc1ccccc1C(=O)NCCC(=O)NCC(c1ccccc1OC)N1CCCC1 (stereo not drawn) do in these assays?
MLL AF4-AF9 inh: -1; Ecoli rRNA inh: 0; Wnt bcat act: -2; MITF TRPM1 HTS: 1; esBAF inh: -8

How did Cc1cc(C(=O)Nc2ccc3c(c2)C(=O)N(C)[C@@H]2CC[C@@H](CC(=O)N[C@@H](C)c4ccccc4)O[C@H]2CO3)no1 do in these assays?
MLL AF4-AF9 inh: -1; Ecoli rRNA inh: -1; esBAF inh: 1

Results for C#CCOCCOCCOCCNc1nc(N2CCN(C(=O)[C@H](CO)n3cc([C@@H](N)C(C)C)nn3)CC2)nc(N2CCN(C(=O)[C@H](CCCCN)n3cc([C@@H](N)[C@H](C)CC)nn3)CC2)n1 ?
MLL AF4-AF9 inh: 42*; Ecoli rRNA inh: 8; Wnt bcat act: -4; MITF TRPM1 HTS: 5; esBAF inh: 12

What do the screens show for `COc1ccc2c3c(n(C)c2c1)[C@@H](CO)N(C(=O)CN(C)C)CC31CCN(C(=O)CN(C)C)CC1`?
MLL AF4-AF9 inh: 4; Ecoli rRNA inh: 5

How did O=C(C=NNc1ccccc1)c1ccccc1 do in these assays?
MLL AF4-AF9 inh: 10; Ecoli rRNA inh: -19; Wnt bcat act: 58*; MITF TRPM1 HTS: 52; esBAF inh: -45

Results for Cc1ccc(SCCNC(=O)/C=C/c2ccc(Cl)cc2)cc1 ?
MITF TRPM1 HTS: 4

Results for Cc1cc(C(=O)COc2ccccc2[N+](=O)[O-])c(C)n1C1CC1 ?
MLL AF4-AF9 inh: 4; Ecoli rRNA inh: 1; Wnt bcat act: inconclusive; MITF TRPM1 HTS: 24

How did Cn1c(=O)c(=O)n(C)c2cc(N3CCOCC3)c(NS(=O)(=O)c3ccc([N+](=O)[O-])cc3)cc21 do in these assays?
MLL AF4-AF9 inh: -3; Ecoli rRNA inh: 9; Wnt bcat act: -1; MITF TRPM1 HTS: -7; esBAF inh: -10

How did Nc1nccc(SCc2ccc(Cl)cc2Cl)n1 do in these assays?
MLL AF4-AF9 inh: 2; Ecoli rRNA inh: -2; Wnt bcat act: -1; MITF TRPM1 HTS: -5; esBAF inh: 5

Results for COc1ccccc1Cc1c(-c2cccc(Cl)c2)nc2ccc(Br)cn12 ?
MLL AF4-AF9 inh: 0; Ecoli rRNA inh: -11; Wnt bcat act: 5; esBAF inh: 42*

How did CC(=O)Nc1ccc(C=C(C#N)c2ccc(C)cc2)cc1 do in these assays?
MLL AF4-AF9 inh: 2; Ecoli rRNA inh: -2; Wnt bcat act: 47*; esBAF inh: inconclusive

Results for Nc1nnnn1/N=C/C(Br)=C/c1ccccc1 ?
Wnt bcat act: -20; MITF TRPM1 HTS: -83; esBAF inh: 53*

What do the screens show for `COc1ccc(-c2ccc(C(=O)Nc3ccccc3)c3occc23)c(C)c1`?
MLL AF4-AF9 inh: -8; Ecoli rRNA inh: -2; Wnt bcat act: 5; esBAF inh: 86*

How did Nc1c(C(=O)O)cnc2c(-c3ccc(Cl)cc3)cnn12 do in these assays?
MLL AF4-AF9 inh: -1; Ecoli rRNA inh: -33; Wnt bcat act: 10; MITF TRPM1 HTS: -3; esBAF inh: 47*

How did COc1cc(C#Cc2c(-c3cncn3C)n(C)c3ccc(-c4cnc(N5CCOCC5)nc4)cc23)cc(OC)c1 do in these assays?
MLL AF4-AF9 inh: 11; Ecoli rRNA inh: 2; Wnt bcat act: 22; MITF TRPM1 HTS: 89*; esBAF inh: 29

How did Cc1ccc(CSc2ncn(-c3ccccc3)n2)cc1 do in these assays?
Wnt bcat act: -3; MITF TRPM1 HTS: 58; esBAF inh: 20

How did CCCCOc1ccc(C(=O)NCC(=O)NC(C)CCc2ccccc2)cc1 (stereo not drawn) do in these assays?
MLL AF4-AF9 inh: -1; Wnt bcat act: 5; MITF TRPM1 HTS: -7

How did C[C@@H]1CCCCO[C@@H](CN(C)S(=O)(=O)c2cn(C)cn2)[C@@H](C)CN([C@@H](C)CO)C(=O)c2cc(N(C)C)ccc2O1 do in these assays?
MLL AF4-AF9 inh: -10; Ecoli rRNA inh: 3; esBAF inh: -21

What do the screens show for `N#C/C(=C/c1ccccc1OCc1ccc(F)cc1)c1ccc(C(=O)O)cc1`?
MLL AF4-AF9 inh: 2; Ecoli rRNA inh: -48; Wnt bcat act: -1; MITF TRPM1 HTS: 5; esBAF inh: -4

How did CC(=O)c1c(C)[nH]c(C(=O)OCC(=O)N2CCc3ccccc32)c1C do in these assays?
Wnt bcat act: 0; MITF TRPM1 HTS: 53; esBAF inh: 54*

How did O=C(Nc1ccon1)c1csc2c1CCCC2 do in these assays?
MLL AF4-AF9 inh: -38; Ecoli rRNA inh: -25; Wnt bcat act: 0; MITF TRPM1 HTS: 1; esBAF inh: -2

What do the screens show for `Clc1nc(Cl)c2ncn(-c3ccccc3)c2n1`?
MLL AF4-AF9 inh: 2; Ecoli rRNA inh: -17*; Wnt bcat act: -3; MITF TRPM1 HTS: -27; esBAF inh: 30

How did Cc1ccc(CNS(=O)(=O)c2ccc3c(c2)NC(=O)C(C)S3)cc1 (stereo not drawn) do in these assays?
MLL AF4-AF9 inh: -5; Ecoli rRNA inh: -34*; Wnt bcat act: -2; MITF TRPM1 HTS: -2; esBAF inh: -34

Results for CCCCN(CC)S(=O)(=O)c1ccc(C(=O)N=c2sc3cc(NC(C)=O)ccc3n2C)cc1 ?
MLL AF4-AF9 inh: 0; Wnt bcat act: -8; MITF TRPM1 HTS: -9

What do the screens show for `CN(C)c1cccc(C(=O)Nc2nc3ccccc3[nH]2)c1`?
MLL AF4-AF9 inh: 25; Ecoli rRNA inh: -66; Wnt bcat act: -5; MITF TRPM1 HTS: 10; esBAF inh: -44

How did CCCCC(=O)Nc1cccc(NC(=O)c2ccccc2Br)c1 do in these assays?
Wnt bcat act: -4; MITF TRPM1 HTS: -11; esBAF inh: -3

Results for Cc1ccc(C(=O)N2CCN(C(=O)CN3CCOCC3)C2)cc1 ?
MITF TRPM1 HTS: 0; esBAF inh: -3

What do the screens show for `Nc1ccc2oc(-c3ccc4nc[nH]c4c3)nc2c1`?
Wnt bcat act: 17; esBAF inh: -35

Results for Oc1c(Cl)cc(CN2CCOCC2)c2cccnc12 ?
MLL AF4-AF9 inh: 35*; Ecoli rRNA inh: -23; Wnt bcat act: -23; MITF TRPM1 HTS: -55; esBAF inh: -13
